An excerpt weighted towards active compounds, which were near 19% of everything screened.
Chronic BCR inh = chronic active BCR signaling inhibition; ABC-DLBCL IkBa-CBG/CBR reporter, luminescence ratio, 4 h; Potency, µM (doses to about 46.1 µM), actives largely listed as inhibitors; actives 0.05% (n = 340,000); AID 493014; active = well fitted inhibition curve with a large enough effect in the signal ratio, with a control signal flat, not every such curve was filed as active; inconclusive = small, poorly fitted or top-dose-only effect, or effect the other way, or a change in a side signal; the % refers to the signal ratio
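TMD8 ABC-DLBCL cells carrying doxycycline-inducible green luciferase fused to IkappaBalpha plus unfused red luciferase were exposed to compounds (up to 46 uM) for 4 hrs at 37C. Activity came from the overlap-corrected green/red luminescence ratio.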
DT40 TDP1 no CPT = qHTS for Inhibitors of human tyrosyl-DNA phosphodiesterase 1 (TDP1): qHTS in cells in absence of CPT. DT40 Tdp1-/- hTDP1 cells, no CPT, ATP luminescence, 48 h. actives 15% (n = 420,000). Potency, µM (titrated, usually from 46.2 µM), hits mostly inhibitors. AID 686978, 2013; also: nearly all actives have a fitted effect of over 55% in size
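Luminescent ATP content (CellTiter-Glo) served as the growth readout. Knockout chicken DT40 cells expressing human TDP1 were exposed to compounds without camptothecin for a minimum 48 hr at 37 °C.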
MCF10A rerep = DNA re-replication induction in MCF 10a cells | MCF 10A DNA re-replication, Hoechst nuclear intensity, 48 h | Potency, µM (doses to about 46.1 µM), most hits filed as activators | actives 2.9% (n = 350,000) | AID 624296; also: nearly all actives have a fitted effect of over 50% in size
IL1B secr inh = inhibitors of inflammasome signaling (IL-1 beta secretion); THP-1 LPS/ATP IL-1B secretion, AlphaLISA, 16 h; hits give low values; actives 4.7% (n = 360,000); AID 743279; activity change, % at 57.5 µM; in the data active = activity change below about -50%; inconclusive = mostly about -30% to -49%
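THP-1 cells pretreated 1 hr with compounds (up to 57.5 uM final), then stimulated with LPS (250 ng/mL final) plus ATP (1.25 mM final); secreted IL-1B measured by AlphaLISA after 16 hr, decreased signal indicating inhibition.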
SW480 rerep = inducers of DNA re-replication in SW480 colon cancer cells; SW480 DNA re-replication, Hoechst DNA content imaging, 48 h; Potency, µM (doses to about 46.1 µM), actives largely listed as activators; actives 1.8% (n = 340,000); AID 624297; also: nearly all actives have a fitted effect of over 55% in size
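SW480 cells exposed to compounds for 48 hr at 37 C, 5% CO2, then Hoechst-stained 40 min. Nuclear DNA content imaged by fluorescence scanning (405 nm excitation, 500-530 nm emission); re-replication scored as increased high-intensity nuclei.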
TDP1 cell CPT = DT40-hTDP1 cell growth loss with CPT. actives 12% (n = 420,000). chicken DT40 Tdp1-/-;hTDP1 cells + 20 nM CPT, ATP luminescence, 48 h. Potency, µM (doses to about 46.2 µM), most hits filed as inhibitors; also: nearly all actives have a fitted effect of over 55% in size
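Chicken DT40 Tdp1-/- cells stably complemented with human TDP1 were seeded at 400 cells/well in medium containing 20 nM camptothecin, exposed to pin-transferred compounds, and grown at 37 °C for at least 48 hr. Viability was read as ATP luminescence.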
Hits are given with their value; - = inactive; ? = inconclusive; . = not tested or not shown; ! = a repeat was not active; [ ] = another dose, or the depositor's remark. Unless noted, calls follow the shape of the dose curve; as a rule, active = well fitted curve in the direction sought with a large enough effect; inconclusive = small, poorly fitted or top-dose-only effect, or another doubt; inactive = no such curve, though single readings can be large; an effect the other way counts as inactive or inconclusive.

SMILES	Chronic BCR inh	DT40 TDP1 no CPT	MCF10A rerep	IL1B secr inh	SW480 rerep	TDP1 cell CPT
O=c1c2ccccc2nc(CNCc2ccco2)n1-c1ccc(F)cc1	-	?	-	-	-	?
COc1cc2c(cc1OC)C13CCN4CC5=CCOC6CC(=O)N2C1C6C5C3C4 (configuration not stated) (tested in a mixture with another compound)	.	?	-	-	-	13µM
CN(C)C(=O)Oc1ccc(Br)cc1C(=O)Nc1ccc(F)c(Cl)c1	?	23µM	?	-59	-	23µM
CC(=O)Nc1ccc(S(=O)(=O)N2Cc3ccccc3-n3nncc3C2)cc1	.	14.6µM	.	-	.	14.6µM
COc1cc(CNC(=O)CCCC/C=C\C(C)C)ccc1O	-	?	.	.	.	?
CN1OC[C@@H]2COc3ccc4ccccc4c3[C@@H]21	-	-	-	-	-	-
COc1ccc(CNC(=O)CCC(=O)N2C[C@H]3C[C@H](C2)c2cccc(=O)n2C3)cc1	-	-	?	-	-	-
COc1cc([C@@H]2c3cc4c(cc3C[C@H]3COC(=O)[C@@H]32)OCO4)cc(OC)c1O	.	0.032µM	.	.	.	0.071µM
CCCOC(=O)Cc1ccc(OCC(=O)N(CC)CC)c(OC)c1	.	?	.	.	.	-
C[C@]12CC[C@@H]3c4ccc(O)c(O)c4CC[C@H]3[C@@H]1CC[C@@H]2O	?	13µM	-	?	?	26µM
COC(=O)C1=C(c2ccc(Cl)c(C(F)(F)F)c2)C[C@@H]2CC[C@H]1N2C(=O)NCCO	-	-	-	-	-	-
CN1C2CCC1CC(OC(c1ccccc1)c1ccc(Cl)cc1)C2 (configuration not stated)	.	4.7µM	-	.	-	3µM
COC(=O)C1=C(c2ccc(OC(F)(F)F)cc2)C[C@@H]2CC[C@H]1N2C(=O)NCCOc1ccccc1	?	18µM	?	?	-	23µM
O=C(Nc1ccc(F)c([N+](=O)[O-])c1)N1C[C@H]2C[C@@H](C1)c1cccc(=O)n1C2	-	-	-	-	-	-
CCOC(=O)C1(CCOc2ccccc2)CCN(C(C)CSC)CC1 (configuration not stated)	-	?	-	-	-	?
Cc1c(O)ccc(C(=O)CN2CC(C)OC(C)C2)c1O (configuration not stated)	-	-	-	-	-	-
CN(C)CCCN1c2ccccc2Sc2ccc(Cl)cc21	?	23µM!	?	-	?	11µM!
CCOC(=O)c1c(C)n(CCOC)c2ccc(O)cc12	?	?	-	-	-[9.22 µM]	?
CC(=O)NC1=C(N2CC2C)C(=O)C(NC(C)=O)=C(N2CC2C)C1=O (configuration not stated)	.	4.6µM	-	-	-	1.8µM
NC(=O)c1ccc(N=Nc2c(O)[nH]c(=O)[nH]c2=O)cc1	-	.	.	.	.	.
O=C(Oc1ccccc1)N1CCC[C@@]2(CCN(C(c3ccccc3)c3ccccc3)C2)C1	.	-	.	.	.	-
Cc1ccc(S(=O)(=O)c2ccc([N+](=O)[O-])cn2)cc1	?	0.52µM	?	-105	-	0.46µM
O=C1NCN(c2ccccc2)C12CCN(C(c1cccc3ccccc13)c1nnnn1C1CCCC1)CC2 (configuration not stated)	.	16µM	.	-62	.	?
Cc1nnc2n1-c1ccc(Cl)cc1C(c1ccccc1Cl)=NC2	.	-	-	.	-	-
CCOC(=O)[C@]12Cc3cc(Cl)ccc3[C@H]1N(C)C(=O)c1cc(OC)ccc12	.	16µM	.	.	.	23µM
SMILES	Chronic BCR inh	DT40 TDP1 no CPT	MCF10A rerep	IL1B secr inh	SW480 rerep	TDP1 cell CPT
O=C(NNc1ccccn1)c1ccccc1CC[N+](=O)[O-]	?	-	-	-	-	-
CCCCCCn1c(O)c(C=NC2CCCCC2N)c(=O)[nH]c1=O (configuration not stated)	-	16µM	?	-	-	16µM
c1ccc(OCC2CO2)cc1 (configuration not stated)	-	-	?	-	-	-
Cc1nn(CCC#N)c2c1P(=S)(N1CCCC1)OC(c1ccc(F)cc1)=N2 (configuration not stated)	-	?	?	-	?	29µM
CC(=O)[C@H]1CC[C@H]2[C@@H]3CC[C@H]4C[C@H](O)CC[C@]4(C)[C@H]3C(=O)C[C@]12C	?	12µM!	-	-	-	?
COc1cccc(-n2c(/C=C\c3ccc(Cl)cc3)nc3ccccc3c2=O)c1	.	18.4µM	.	.	.	?
COc1cc(C2c3cc(O)c(OC)cc3CC3C(=O)OCC32)ccc1O (configuration not stated)	.	-	-	-	-	-
CNC(=S)N1CCN(CCN=Cc2c(O)n(-c3ccc(C)cc3)c(=S)[nH]c2=O)CC1	-	-	?	-	-	-
CN1CC[C@@]2(CCCN(C(=O)c3csnn3)C2)C1	.	-	.	.	.	-
Cc1csc(NC(=O)C2CCCN2C(=O)Oc2ccccc2)n1 (configuration not stated)	?	-	-	-	-	-
O=C1c2ccccc2C(=O)C1C(=O)C(c1ccccc1)c1ccccc1	.	?	24µM	.	?	?
NC(=O)c1ncn(C2OC(CO)C(O)C2O)n1 (configuration not stated)	.	.	-	.	-	.
CCOC(=O)N1C(=O)[C@@](c2ccc(Cl)cc2)(C(C)C)N1C(=O)OCC	?	?	21µM	-113	?	21µM
Clc1ccc(C2(Cn3cncn3)OCCO2)c(Cl)c1	.	-	-	.	-	-
O=[N+]([O-])c1ccc(N2CCCC2)c2ncccc12	-	-	-	-	-	-
COc1ccc(C2=NCC(=O)N(CC(=O)NCc3ccco3)c3sc4c(c32)CCCC4)cc1OC	-	?	-	-56	-	?
Cc1ccc2cc(C=C(C#N)C#N)c(Cl)nc2c1	-	2.91µM	7.31µM	-96.4	?	2.06µM
C(=NC1CCCCC1)c1c[nH]c2ccccc12	.	-	-	-	-	-
CN1CCC(N(C)c2ncnc3ccc(Br)cc23)CC1	?	?	-	-	-	?
COC(=O)C1=C(c2ccc(F)cc2F)C[C@@H]2CC[C@H]1N2C(=O)NCCOc1ccccc1Cl	?	?	-	-	-	?
Cc1cccc(Cc2cnc(NC(=O)c3ccc4c(c3)CC(c3ccccc3)OC4=O)s2)c1 (configuration not stated)	.	21µM	.	.	.	26µM
CCCNC(=O)N1[C@H]2CC[C@@H]1C(C(=O)OC)=C(c1ccccc1)C2	.	.	-	-	-	-

Assay outcomes deposited in PubChem by National Center for Advancing Translational Sciences (NCATS).
